Screening data: PubChem BioAssay, The Scripps Research Institute Molecular Screening Center
ULK1 primary: ULK1 kinase inhibitors, primary screen, biochemical, AlphaScreen; AlphaScreen Atg13 phosphorylation by ULK1, luminescence; inhibition, % at 5.96 µM; 30,000 tested, 1.9% active; AID 1259251, 2017; in the data active = inhibition above about 43%;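 also: 0% = median of compound wells and 100% = no enzyme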
Target sequence (O75385 whole entry, looked up): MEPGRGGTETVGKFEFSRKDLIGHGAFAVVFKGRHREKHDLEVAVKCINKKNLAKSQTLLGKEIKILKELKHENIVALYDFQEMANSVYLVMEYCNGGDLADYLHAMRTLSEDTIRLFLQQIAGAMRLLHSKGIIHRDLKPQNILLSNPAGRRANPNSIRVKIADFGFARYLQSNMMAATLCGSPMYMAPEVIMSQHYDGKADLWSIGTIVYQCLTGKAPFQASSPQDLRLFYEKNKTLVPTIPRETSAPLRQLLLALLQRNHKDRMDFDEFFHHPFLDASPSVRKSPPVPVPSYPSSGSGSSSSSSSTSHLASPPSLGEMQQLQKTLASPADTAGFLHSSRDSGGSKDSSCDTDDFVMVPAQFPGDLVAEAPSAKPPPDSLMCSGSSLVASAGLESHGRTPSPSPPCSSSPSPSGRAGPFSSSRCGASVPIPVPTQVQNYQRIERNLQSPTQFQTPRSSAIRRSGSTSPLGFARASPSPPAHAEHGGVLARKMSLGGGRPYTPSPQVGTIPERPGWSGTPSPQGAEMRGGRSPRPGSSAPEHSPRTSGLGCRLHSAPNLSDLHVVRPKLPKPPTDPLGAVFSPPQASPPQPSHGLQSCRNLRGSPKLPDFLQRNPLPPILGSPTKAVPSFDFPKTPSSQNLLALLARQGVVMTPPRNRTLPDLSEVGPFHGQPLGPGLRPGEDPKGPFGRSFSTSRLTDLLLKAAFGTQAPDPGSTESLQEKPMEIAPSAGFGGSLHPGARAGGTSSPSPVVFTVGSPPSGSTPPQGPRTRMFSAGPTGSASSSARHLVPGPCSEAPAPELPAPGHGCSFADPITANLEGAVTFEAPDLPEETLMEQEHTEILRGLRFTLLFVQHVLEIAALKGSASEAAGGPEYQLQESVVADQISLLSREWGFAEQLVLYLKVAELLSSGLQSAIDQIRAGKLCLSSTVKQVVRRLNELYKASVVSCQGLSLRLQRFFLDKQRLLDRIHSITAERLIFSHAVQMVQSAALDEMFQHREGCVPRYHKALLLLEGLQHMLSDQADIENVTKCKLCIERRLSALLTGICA
ASK1 primary: ASK1 kinase inhibitors, primary screen, biochemical, AlphaScreen; AlphaScreen MKK6 phosphorylation by ASK1, luminescence; inhibition, % at 7.44 µM; 22,000 tested, 0.99% active; in the data active = inhibition above about 35%;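 also: 0% = median of compound wells and 100% = no enzyme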
TruHits interf: AlphaScreen signal interference by compounds, dose response, artefact control for ASK1 inhibitor project, biochemical, TruHits beads. 220 tested, 20% active. signal interference counterscreen. IC50, µM. shares compounds with ASK1 primary;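 active = IC50 of 10 µM or lower in the counterscreen; inactive = IC50 above 10 µM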;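 also: loss of AlphaScreen light from TruHits beads alone with no ASK1 enzyme present; potency of signal reduction so a low IC50 flags an assay artifact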
* hit, by the source's call. The list is not random: actives were taken first. Their share in the collection is about 2.5%.

Results for CN(C)c1cccc(Nc2ccc(-n3cc(CC(=O)Nc4ccc5c(c4)OCO5)c4ccccc43)nn2)c1 ?
ULK1 primary: 20.6; ASK1 primary: 43.2*; TruHits interf: >19

What do the screens show for `c1cc(-n2cnc3c(Nc4ccc(N5CCOCC5)cc4)nc(NCc4ccc5c(c4)OCO5)nc32)cs1`?
ULK1 primary: 10.2; ASK1 primary: 40.8*; TruHits interf: >19.9

How did CC(C)n1c(-c2ccc(C(N)=O)cc2)nc2c(NC3CC3)ncnc21 do in these assays?
ULK1 primary: 2.4; ASK1 primary: -4.6

How did COc1cc(Nc2nc(NCCc3ccc(O)cc3)c3ncn(C(C)C)c3n2)cc(OC)c1OC do in these assays?
ULK1 primary: -24.9; ASK1 primary: 19.5

How did Nc1cccc(-c2nc3ncnc(Nc4ccc(N5CCOCC5)cc4)c3[nH]2)c1 do in these assays?
ULK1 primary: 6.0; ASK1 primary: 36.1*; TruHits interf: >18.2

Results for CCCNc1cc(C)nc(N2CCN(Cc3ccc4c(c3)OCO4)CC2)n1 ?
ULK1 primary: 11.3; ASK1 primary: 11.4

How did c1ccc(CNc2cc(Nc3ccncc3)ncn2)cc1 do in these assays?
ULK1 primary: 20.1; ASK1 primary: -15.7

How did COc1ccc(CCNC(=O)c2ccc3nc(Nc4nccc5ccccc45)sc3c2)cc1 do in these assays?
ULK1 primary: 17.9; ASK1 primary: -14.1

What do the screens show for `COc1cc(Nc2nc(Nc3ncccn3)ncc2C)cc(OC)c1OC`?
ULK1 primary: 28.9; ASK1 primary: -5.2

What do the screens show for `Cc1ccc(-c2cccc3cnc(Nc4ccc(-n5cnc(C)n5)cc4)nc23)cn1`?
ULK1 primary: 19.8; ASK1 primary: 39.1*; TruHits interf: >19.2

Results for O=C(O)c1cc(O)c2c(c1)[C@@H]([C@H]1c3cc(C(=O)O)cc(O)c3C(=O)c3c(O[C@H]4O[C@H](CO)[C@@H](O)[C@H](O)[C@H]4O)cccc31)c1cccc(O[C@H]3O[C@H](CO)[C@@H](O)[C@H](O)[C@H]3O)c1C2=O ?
ULK1 primary: 67.3*

How did COc1ccc2c(c1)CC(C(=O)Nc1ccc(-c3cn[nH]c3)cc1OCCC(C)C)CO2 (configuration not stated) do in these assays?
ULK1 primary: 9.0; ASK1 primary: 31.4

Results for CC(C)NC(=O)c1cccc(NC(=O)Nc2ccc(-c3ccnc4[nH]ccc34)cc2)c1 ?
ULK1 primary: 23.8; ASK1 primary: 38.6*; TruHits interf: >19.2

Results for O=S(=O)(O)c1ccccc1O ?
ULK1 primary: -2.8

What do the screens show for `Cn1nccc1Nc1ccc(-n2cc(CC(=O)Nc3ccc4c(c3)OCO4)c3ccccc32)nn1`?
ULK1 primary: 30.3; ASK1 primary: 21.5

How did O=C(Nc1ccc2[nH]ncc2c1)C1CCNC1 (configuration not stated) do in these assays?
ULK1 primary: 12.1; ASK1 primary: -9.1

How did O=C(Nc1ccc(N2CCOCC2)cc1)c1cccc(Nc2ccncc2)c1 do in these assays?
ULK1 primary: 69.5*; ASK1 primary: -18.0

What do the screens show for `Cn1nc(C2CC2)cc1Nc1cc(Nc2ccc(N3CCOCC3)cc2)ncc1C(F)(F)F`?
ULK1 primary: 45.7*; ASK1 primary: 10.3

Results for COc1cc(N2CCOCC2)ccc1Nc1cc(Nc2ccccc2C(N)=O)c(C(F)F)cn1 ?
ULK1 primary: 82.9*; ASK1 primary: -30.6

What do the screens show for `Cc1ccc(-c2ncn(-c3ccc(Nc4cc(-c5cnn(C)c5)c(Cl)cn4)cc3)n2)cn1`?
ULK1 primary: -26.1; ASK1 primary: -18.3

How did CN(c1ncccc1CNc1cc(Nc2ccc3[nH]c(=O)oc3c2)ncc1C(F)(F)F)S(C)(=O)=O do in these assays?
ULK1 primary: 39.5; ASK1 primary: 22.6

How did O=C(O)Cc1ccc(Nc2nccc(-c3ccccc3)n2)cc1 do in these assays?
ULK1 primary: 2.8; ASK1 primary: 16.3

Results for O=C(NCCN1CCOCC1)c1cnc(Nc2ccc(C(F)(F)F)cc2)s1 ?
ULK1 primary: -7.2; ASK1 primary: -14.0

Results for Cc1nc(-c2ccccc2F)cc(N2CCC(O)CC2)n1 ?
ULK1 primary: -7.4

How did c1cncc(Nc2nc(Nc3ccc(N4CCOCC4)cc3)c3[nH]cnc3n2)c1 do in these assays?
ULK1 primary: 12.3; ASK1 primary: 8.7

Results for CNC(=O)c1ccccc1Nc1cc(NC(=O)C(C)(C)c2ccccc2)ncc1C(F)(F)F ?
ULK1 primary: -17.2; ASK1 primary: 1.4

What do the screens show for `FC(F)(F)c1ccc(Nc2nc(Nc3ccc(N4CCOCC4)cc3)c3ncn(-c4ccsc4)c3n2)cc1`?
ULK1 primary: -8.4; ASK1 primary: 16.8

How did Nc1nc(Nc2ccc(N3CCOCC3)cc2)cc(Nc2ccc3c(c2)OCO3)n1 do in these assays?
ULK1 primary: 15.8; ASK1 primary: 37.3*; TruHits interf: >16.8

Results for CN(C)c1cccc(Nc2ccc(-n3cc(CC(=O)Nc4ccc(N5CCOCC5)cc4)c4ccccc43)nn2)c1 ?
ULK1 primary: 15.2; ASK1 primary: 43.7*; TruHits interf: >20.1

Results for O=C(O)CCCC[C@H]1SC[C@H]2NC(=O)N[C@H]21 ?
ULK1 primary: 100.0*

Results for COc1cc(Nc2cccc(C(=O)NCc3nc4ccccc4[nH]3)c2)cc(OC)c1OC ?
ULK1 primary: 6.9; ASK1 primary: 0.7

How did O=C1/C(=C/c2ccc(Br)cc2)SC(=S)N1C1CCS(=O)(=O)C1 (configuration not stated) do in these assays?
ULK1 primary: 7.0

What do the screens show for `c1ccc(Nc2nc(NCCN3CCOCC3)c3ncn(C4CCCCC4)c3n2)cc1`?
ULK1 primary: -10.4; ASK1 primary: 10.8

What do the screens show for `Cc1cc(Nc2ccc3c(c2)OCO3)nc(N2CCN(Cc3ccc4c(c3)OCO4)CC2)n1`?
ULK1 primary: 0.8; ASK1 primary: 36.5*; TruHits interf: inactive

What do the screens show for `c1ccc2[nH]ccc2c1`?
ULK1 primary: 83.3*

How did Nc1nccc(-c2ccc3nc(C4COc5ccccc5C4)[nH]c(=O)c3c2)n1 (configuration not stated) do in these assays?
ULK1 primary: -0.7; ASK1 primary: 14.5

How did NC(=O)c1ccccc1Nc1nc(Nc2ccc(Cl)cc2)ncc1Cl do in these assays?
ULK1 primary: 19.9; ASK1 primary: -39.1

Results for CN(C)C(=O)C(=O)c1c[nH]c2ccc(Nc3cc(Nc4ccccn4)c(C(F)(F)F)cn3)cc12 ?
ULK1 primary: 45.4*; ASK1 primary: 18.8

How did O=C(Cc1cn(-c2ccc(Nc3ccc4ncccc4c3)nn2)c2ccccc12)Nc1ccc(N2CCOCC2)cc1 do in these assays?
ULK1 primary: 17.8; ASK1 primary: 24.1

What do the screens show for `O=C1CCCN1CCCNc1nc(NC2CCN(Cc3ccccc3)CC2)c2ncn(-c3ccsc3)c2n1`?
ULK1 primary: 9.1; ASK1 primary: 0.0

Results for NC(=O)c1ccccc1Nc1cc(NC(=O)Cc2ccc(CN3CCOCC3)cc2)ncc1Cl ?
ULK1 primary: 41.6; ASK1 primary: 23.4
